Assay results published in PubChem BioAssay (NCI).
This is part of a sample that, as a whole, favours compounds with a hit. Of some 83,000 tested, about 20% had one in any assay.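 Cell lines were cultured in 96-well plates, exposed to a single compound concentration, and assessed for percent growth 48 hours later.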 Unmarked numbers belong to inactive results. Activity calls are given as the source filed them. Rule for the calls: active = growth percent below 10; inactive = the rest.

System: MDA-MB-468 breast
Assay: NCI-60 one-dose screen, 48 h (100 = growth as untreated, 0 = no growth, -100 = all killed)
Conditions: 10 µM unless noted

Row | Compound | growth
1 | O=[N+]([O-])c1cnc(Sc2ccncn2)s1 | -63.7% (active)
2 | C[C@H](Oc1cc(-c2cnn(C3CCNCC3)c2)cnc1N)c1c(Cl)ccc(F)c1Cl | 34.9%
3 | COc1ccc(Cl)cc1NC(=O)c1cc2c([nH]1)-c1nc(NC(=O)C(C)C)sc1CC2 | 112%
4 | CN(CCC(=O)c1ccccc1)CCC(=O)c1ccccc1 | 73.4%
5 | COc1ccc(C(=O)N2C=Cc3ccccc3C2C#N)cc1 (stereo not given) | 82.9%
